Experiment [1] in a line: E. coli DRC41 culture turbidity changes, primary screen, E. coli filamentation inducer project, strain DRC41, OD650, 48 h (AID 1152).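 Note: E. coli MC1000 strain DRC41 lacking acrAB efflux pump and sulA.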 The note with it: E. coli DRC41 (acrAB sulA), higher = more signal, called active from +8 up or from −8 down.
A short description of experiment [2]: small-molecule binders of probe aLefty1, primary screen, biochemical, small-molecule microarray, 635/667 nm fluorescence (AID 1153).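 Note: score merges spot fluorescence with signal-to-noise ratio from the scanned slide images.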 The conditions noted are these: higher = more signal.
Experiment [3] in a line: PSAC antagonists in infected red cells, primary screen, cell-based, P. falciparum Indochina, OD700, 1 h (AID 1154). The note with it: P. falciparum Indochina infected RBC osmotic lysis, higher = more signal, called active from +8 up or from −8 down.
Experiment [4] in a line: PSAC antagonists in infected red cells, primary screen, cell-based, P. falciparum Indochina, OD700, 2 h (AID 1155).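 Note: lysis reports solute entry through the parasite surface anion channel PSAC; channel blockers reduce lysis of infected cells.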 The note with it: P. falciparum Indochina infected erythrocytes, osmotic lysis OD700; higher = more signal, called active from +8 up or from −8 down.
Experiment [5] is described as follows: osmotic lysis modulators in infected erythrocytes, primary screen, PSAC antagonist project, cell-based, P. falciparum Indochina, OD700, 3 h (AID 1156). The note with it: higher = more signal, called active from +8 up or from −8 down.
A short description of experiment [6]: PSAC antagonists in infected red cells, primary screen, cell-based, P. falciparum Indochina, OD700, 18 h (AID 1157). The note with it: P. falciparum Indochina infected erythrocytes, osmotic lysis OD700, 18 h; higher = more signal, called active from +8 up or from −8 down.
Experiment [7] in a line: modulators of S6 phosphorylation in cells, primary screen, cell-based, A549, cytoblot, luminescence, serum-stimulated (AID 1158).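 Note: serum-stimulated A549 lung adenocarcinoma cells; signal is phosphorylated S6 detected by cytoblot immunostaining with HRP secondary.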 The conditions noted are these: A549 phospho-S6 cytoblot, 5 h, higher = more signal.
Experiment [8] concerns the target NADPH oxidase 2 (Homo sapiens) (UniProt P04839). Put plainly: NOX2-dependent H2O2 signal modulators, primary screen, NOX inhibitor project, cell-based, HEK293-NOX2, PMA-stimulated, Amplex Red fluorescence (AID 1159). Note: test concentration not given here. The note with it: 45 min, higher = more signal, called active from +8 up or from −8 down.
Experiment [9] concerns the target NADPH oxidase 4 (Homo sapiens) (UniProt Q9NPH5). The experiment is described as follows: NOX4-dependent H2O2 signal modulators, primary screen, NOX inhibitor project, cell-based, HEK293-NOX4, tetracycline-induced, Amplex Red fluorescence (AID 1160). The conditions noted are these: 45 min, higher = more signal, called active from +8 up or from −8 down.
Experiment [10] addresses NADPH oxidase 5 (Homo sapiens) (UniProt Q96PH1). The experiment is described as follows: NOX5-dependent H2O2 signal modulators, primary screen, NOX inhibitor project, cell-based, HEK293-NOX5, Amplex Red fluorescence (AID 1161). The note with it: HEK293-NOX5, ionomycin, 45 min, higher = more signal.

SMILES strings stand for the structures. Activity calls are given as the source filed them.

NADPH oxidase 2 (Homo sapiens), sequence (P04839 whole entry, looked up): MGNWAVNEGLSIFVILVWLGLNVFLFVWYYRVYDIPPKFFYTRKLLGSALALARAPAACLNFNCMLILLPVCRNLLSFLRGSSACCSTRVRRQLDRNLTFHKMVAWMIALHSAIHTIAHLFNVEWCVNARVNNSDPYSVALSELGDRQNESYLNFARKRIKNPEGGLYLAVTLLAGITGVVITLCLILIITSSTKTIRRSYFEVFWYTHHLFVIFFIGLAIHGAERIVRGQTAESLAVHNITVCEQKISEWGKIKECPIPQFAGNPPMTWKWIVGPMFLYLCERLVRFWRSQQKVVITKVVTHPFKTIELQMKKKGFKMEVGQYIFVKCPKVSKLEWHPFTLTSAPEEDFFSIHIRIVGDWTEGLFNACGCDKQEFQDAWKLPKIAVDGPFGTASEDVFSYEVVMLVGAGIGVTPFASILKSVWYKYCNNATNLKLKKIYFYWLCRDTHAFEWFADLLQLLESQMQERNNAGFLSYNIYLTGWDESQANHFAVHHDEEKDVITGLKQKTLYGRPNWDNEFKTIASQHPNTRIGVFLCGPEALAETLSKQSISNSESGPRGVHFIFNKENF
NADPH oxidase 4 (Homo sapiens), sequence (Q9NPH5 whole entry, looked up): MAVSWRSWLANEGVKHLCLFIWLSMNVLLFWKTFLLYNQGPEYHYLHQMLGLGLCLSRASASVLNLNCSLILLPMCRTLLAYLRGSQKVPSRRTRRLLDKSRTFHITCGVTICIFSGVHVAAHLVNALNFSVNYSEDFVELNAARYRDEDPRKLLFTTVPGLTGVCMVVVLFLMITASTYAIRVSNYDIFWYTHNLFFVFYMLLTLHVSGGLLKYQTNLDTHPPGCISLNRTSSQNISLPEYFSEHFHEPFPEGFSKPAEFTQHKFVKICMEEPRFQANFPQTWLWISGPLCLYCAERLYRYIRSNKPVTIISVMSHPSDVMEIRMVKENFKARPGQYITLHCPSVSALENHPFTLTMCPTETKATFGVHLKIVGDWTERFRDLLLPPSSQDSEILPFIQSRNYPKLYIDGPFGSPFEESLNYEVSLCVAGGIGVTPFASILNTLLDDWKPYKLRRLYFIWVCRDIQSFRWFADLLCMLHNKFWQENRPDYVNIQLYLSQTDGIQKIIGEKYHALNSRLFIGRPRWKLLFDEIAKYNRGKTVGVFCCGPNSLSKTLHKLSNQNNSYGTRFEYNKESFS
NADPH oxidase 5 (Homo sapiens), sequence (Q96PH1 whole entry, looked up): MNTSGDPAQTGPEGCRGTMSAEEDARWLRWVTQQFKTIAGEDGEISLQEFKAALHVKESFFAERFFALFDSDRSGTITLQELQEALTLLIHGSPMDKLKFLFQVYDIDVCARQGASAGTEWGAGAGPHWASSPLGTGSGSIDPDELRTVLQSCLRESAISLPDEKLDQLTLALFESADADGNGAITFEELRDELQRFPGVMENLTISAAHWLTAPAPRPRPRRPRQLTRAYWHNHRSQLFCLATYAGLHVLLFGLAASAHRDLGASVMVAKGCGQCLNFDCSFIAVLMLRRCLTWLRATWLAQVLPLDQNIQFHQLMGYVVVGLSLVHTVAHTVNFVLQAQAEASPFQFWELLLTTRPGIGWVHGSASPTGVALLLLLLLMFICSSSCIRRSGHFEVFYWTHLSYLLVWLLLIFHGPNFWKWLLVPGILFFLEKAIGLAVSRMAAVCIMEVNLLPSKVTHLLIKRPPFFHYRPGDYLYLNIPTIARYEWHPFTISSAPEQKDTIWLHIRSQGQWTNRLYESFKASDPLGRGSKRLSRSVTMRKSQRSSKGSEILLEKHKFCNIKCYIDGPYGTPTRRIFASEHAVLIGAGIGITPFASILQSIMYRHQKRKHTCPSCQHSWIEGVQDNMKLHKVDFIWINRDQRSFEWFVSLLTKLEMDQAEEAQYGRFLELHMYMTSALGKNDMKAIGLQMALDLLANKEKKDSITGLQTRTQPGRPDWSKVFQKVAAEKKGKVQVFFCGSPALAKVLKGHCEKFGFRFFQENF

Regarding `CC=CC(O)C1C=CC2C(=O)N(c3ccccc3)C(=O)C2N1Nc1ccc([N+](=O)[O-])cc1` (stereo not given), the z-score in experiment [1] was -1 (inactive); in experiment [3] it was 8.61 (active); in [4], 1.61 (inactive); in experiment [5] it was 0.457 (inactive); in experiment [6] it was 0.876 (inactive); in [7], -0.701. For the same compound, the figures for the z-score in [8], in [9] and in [10] were -0.095 (inactive), -1.91 (inactive) and -0.909, respectively. This compound also displayed a composite z-score in experiment [2] of 0.0378.
As to `COCCOC(=O)N1C(=O)[C@@]2(c3cc(C#CCNC(N)=O)ccc31)[C@H](C(=O)N1CCCCCCC1)[C@H]1C(=O)O[C@H](c3ccccc3)[C@H](c3ccccc3)N1[C@@H]2c1ccc(O)cc1`, the z-score is -0.455 (inactive) in experiment [1]; -0.0508 (inactive) in [3]; -0.164 (inactive) in experiment [4]; -0.271 (inactive) in experiment [5]; 0.0404 (inactive) in experiment [6]; 0.0746 in [7]. The z-score is 2.56 (inactive) in experiment [8], 0.475 (inactive) in experiment [9] and 1.73 in experiment [10]. The composite z-score in experiment [2] was -0.0945.
Regarding `[N-]=[N+]=Nc1ccccc1[C@H]1OC(c2ccc(OCCCO)cc2)=N[C@@]1(CCS(=O)(=O)c1ccccc1)C(=O)N1CCCCC1`, the z-score in experiment [1] was -0.311 (inactive); in [3] it was 29.8 (active); in experiment [4] it was 23.1 (active); in experiment [5], 3.29 (inactive); in experiment [6], 3.04 (inactive); in [7] it was 1.04. In addition, the z-score is -1.34 (inactive) in [8], 0.303 (inactive) in [9] and -0.265 in [10]. The composite z-score in experiment [2] turned out to be 0.495.
As for `C=CCN1C(=O)[C@@]2(CCC(=O)OC(C)(C)C)N=C(c3ccc(OCCCO)cc3)O[C@H]2c2ccccc21`, the z-score in [1] was 0.46 (inactive); in experiment [3], 36.7 (active); in [4], 36.3 (active); in experiment [5], 3.79 (inactive); in experiment [6] it was 13.2 (active); in experiment [7], 0.0444. The z-score is -2.82 (inactive) in experiment [8], 0.413 (inactive) in [9] and -0.917 in experiment [10]. Further, in experiment [2], the composite z-score is 0.466.
As for `COc1ccc([Si](C)(C)[C@H]2[C@H](CCO)O[C@@]3(C(=O)N(Cc4cccc(N5CCCCC5=O)c4)c4ccccc43)[C@@H]2C)cc1`, the z-score in experiment [1] is -0.205 (inactive); in experiment [3] it was 5.16 (inactive); in [4], 1.94 (inactive); in experiment [5] it was 0.558 (inactive); in experiment [6], 1.38 (inactive); in experiment [7], 0.781. The z-score in experiment [8] is -5.46 (inactive); in experiment [9], -1.46 (inactive); in [10] it was 0.189. In experiment [2], the composite z-score came out at 0.102.
Regarding `COC(=O)[C@@]1(Cc2ccc(OC)cc2)[C@H]2c3cc(C(=O)N4CCCC4)n(CCc4cc5ccccc5[nH]4)c3C[C@H]2CN1C(=O)c1ccccc1`, the z-score is -1.31 (inactive) in experiment [1]; 4.17 (inactive) in [3]; 0.852 (inactive) in experiment [4]; 1.45 (inactive) in [5]; 1.11 (inactive) in experiment [6]; -0.231 in experiment [7]. Also, the z-score in experiment [8] was 0.00439 (inactive); in [9], 0.319 (inactive); in [10] it was -3.28. The same compound displayed a composite z-score in [2] of 0.712.
On to `CC(C)N1C(=O)[C@@]2(c3ccc([N+](=O)[O-])cc3)CC(=O)N(C3CCCCC3)[C@@H]2c2ccc(CO)cc21`, for which the z-score in [1] was 0.0586 (inactive); in experiment [3] it was -0.716 (inactive); in experiment [4] it was -0.465 (inactive); in experiment [5], -0.393 (inactive); in [6], -0.334 (inactive); in experiment [7] it was 0.254. Also, the z-score in [8] is -0.898 (inactive); in experiment [9] it was -0.363 (inactive); in experiment [10], -0.316. Also, the composite z-score in experiment [2] is -0.672.
`COCCOC(=O)N1C(=O)[C@@]2(c3cc(C#CC4(O)CCCCCC4)ccc31)[C@H](C(=O)N1CCCCCCC1)[C@H]1C(=O)O[C@H](c3ccccc3)[C@H](c3ccccc3)N1[C@@H]2c1ccc(OCCO)cc1`: the z-score was 1.08 (inactive) in experiment [1]; 5.11 (inactive) in experiment [3]; 2.64 (inactive) in experiment [4]; 0.539 (inactive) in experiment [5]; 1.27 (inactive) in [6]; -0.108 in experiment [7]. Further, the z-score in experiment [8] is 0.738 (inactive); in experiment [9] it was 0.507 (inactive); in experiment [10] it was 1.36. Further, the composite z-score in experiment [2] stood at 2.64.
With `CN(C)CCCCNC(=O)[C@H]1C[C@H]2C(=O)N[C@@H](CCCCN(C)C)C(=O)N2[C@H]1c1cccc(OCCO)c1`, the z-score was 0.357 (inactive) in experiment [1]; 0.72 (inactive) in [3]; -0.0174 (inactive) in [4]; -0.71 (inactive) in experiment [5]; -0.0919 (inactive) in experiment [6]; -0.518 in experiment [7]. Moreover, the z-score is 0.731 (inactive) in [8], 0.756 (inactive) in experiment [9] and -0.151 in [10]. The compound further gave a composite z-score in experiment [2] of -0.546.
As for `COCCOC(=O)N1C(=O)[C@@]2(c3cc(C#CC4(O)CCCCCC4)ccc31)[C@H](c1ccccc1OCCO)N1[C@H](c3ccccc3)[C@H](c3ccccc3)OC(=O)[C@H]1[C@@H]2C(N)=O`, the z-score in experiment [1] is -0.552 (inactive); in experiment [3], 4.08 (inactive); in [4], 1.76 (inactive); in experiment [5], -0.971 (inactive); in experiment [6], 0.76 (inactive); in [7], -0.255. The z-score in experiment [8] is 1.8 (inactive); in experiment [9], -0.551 (inactive); in [10], -0.269. Further, the composite z-score in experiment [2] is -0.0046.
`CC1CC/C=C\[C@H]2OC34C=CCN(c5ccc6ccccc6c5)C(=O)[C@H]3N(C(CO)C(C)C)C(=O)[C@@H]4C2C(=O)O1` (stereo not given in full): the z-score in experiment [1] is -0.488 (inactive); in experiment [3], 4.35 (inactive); in [4], 1.06 (inactive); in experiment [5] it was 1.01 (inactive); in experiment [6], 0.674 (inactive); in [7] it was -0.526. For the same compound, the results for the z-score in experiment [8], in [9] and in experiment [10] were 1.49 (inactive), -0.0631 (inactive) and 1.68, respectively. Also, in experiment [2], the composite z-score amounted to 0.245.
For `CCOC(=O)C[C@H]1[C@H](OC(=O)c2ccc(-c3ccccc3)cc2)[C@@H](NC(=O)c2ccc3ccccc3n2)c2cc(OCCCO)ccc2N1C(=O)c1ccccc1`, the z-score in experiment [1] was -0.715 (inactive); in experiment [3], 0.18 (inactive); in experiment [4] it was -0.168 (inactive); in experiment [5], -0.571 (inactive); in experiment [6], 0.261 (inactive); in [7] it was 0.893. For the same compound, the z-score is -0.59 (inactive) in experiment [8], -1.72 (inactive) in experiment [9] and -1.04 in experiment [10]. Further, the composite z-score in experiment [2] was 0.0367.
Regarding `C[C@]1(C(=O)NC2CC2)c2ccccc2C(=O)N(Cc2ccc(OC(F)(F)F)cc2)[C@H]1c1ccc(CO)cc1`, the z-score in [1] was 0.323 (inactive); in [3], 3.33 (inactive); in experiment [4], 0.258 (inactive); in [5], 4.64 (inactive); in experiment [6], 0.0105 (inactive); in experiment [7], -0.111. In addition, the z-score in [8] was 0.264 (inactive); in experiment [9], 0.731 (inactive); in experiment [10], 0.138. This compound yielded a composite z-score in experiment [2] of -0.0186.
`CN1C(=O)C2C(C1=O)C1C=C(c3ccc(CO)cc3)C2C(c2cccs2)N1Cc1cccc(OC(F)(F)F)c1` (stereo not given): the z-score in experiment [1] was -0.652 (inactive); in experiment [3], 17.4 (active); in experiment [4], 3.33 (inactive); in [5] it was 1.81 (inactive); in experiment [6], 1.43 (inactive); in [7], 0.624. In addition, the z-score was -2.71 (inactive) in experiment [8], -1.35 (inactive) in experiment [9] and -2.6 in [10]. In addition, in experiment [2], the composite z-score was 0.0999.
Consider `C[C@H]1C2=C3C(CC[C@H]4C(OCc5ccc(F)cc5C(F)(F)F)OC[C@](C)([C@@H]34)N(C(=O)OC(C)(C)C)C2)C(CO)C1CO` (stereo not given in full), for which the z-score is -2.8 (inactive) in experiment [1]; 1.94 (inactive) in [3]; 0.368 (inactive) in experiment [4]; 2.1 (inactive) in experiment [5]; 0.864 (inactive) in [6]; 0.118 in [7]. For the same compound, the z-score in experiment [8] is -0.678 (inactive); in experiment [9], -2.59 (inactive); in experiment [10] it was -1.97. Also, in [2], the composite z-score came to 0.687.
Consider `O=C1O[C@@H](c2ccccc2)[C@@H](c2ccccc2)N2[C@@H](c3ccc(O)cc3)[C@]3(C(=O)Nc4ccccc43)[C@@H](C(=O)Nc3nc4ccccc4s3)[C@H]12`, for which the z-score was -0.198 (inactive) in experiment [1]; 1.37 (inactive) in experiment [3]; 2.29 (inactive) in experiment [4]; -0.492 (inactive) in experiment [5]; 1.82 (inactive) in experiment [6]; -0.132 in [7]. The z-score in experiment [8] is 0.642 (inactive); in [9], 0.0436 (inactive); in experiment [10] it was 0.933. Moreover, the composite z-score in [2] is -0.209.
`COCCOC(=O)N1C(=O)[C@@]2(c3cc(C#CC4=CCCCC4)ccc31)[C@H](C(=O)N1CCN(c3ncccn3)CC1)[C@H]1C(=O)O[C@H](c3ccccc3)[C@H](c3ccccc3)N1[C@@H]2c1ccc(O)cc1`: the z-score in experiment [1] was -0.386 (inactive); in [3] it was 1.65 (inactive); in experiment [4], 1.5 (inactive); in experiment [5] it was 0.116 (inactive); in experiment [6], 0.824 (inactive); in experiment [7], 1.13. In addition, the z-score in experiment [8] was 1.11 (inactive); in experiment [9], 0.482 (inactive); in [10], 1.2. In [2], this compound displayed a composite z-score of 0.315.
